# The entries come from a sample that favours hits as a whole.
# Pf Dd2 inh: inhibitors of Plasmodium falciparum Dd2 growth; Potency, µM (top dose mostly 28.9 µM), for the others: top-dose activity, negative = inhibition, usual class: inhibitors; AID 1347417; actives 4.3% (n = 120,000); P. falciparum Dd2 growth, SYBR Green, 72 h; active = well fitted inhibition curve with a large enough effect;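 also: plate controls were DMSO vehicle for no effect and reference drug for full effect; nearly all actives have a fitted effect of over 65% in size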
#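 Readout: SYBR Green fluorescence, 485 nm excitation, 535 nm emission, after ~16 h lysis at 37C. Before that, Dd2-infected red cells (2.5% hematocrit) grew 72 h with compound, 29 uM top final concentration.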
# An asterisk follows results filed as active; i = inactive; [ ] = remark or other dose. Potency is read from the fitted curve at half-maximal effect.
SMILES,Pf Dd2 inh
CCCN(CC1CCOC1)C(=O)c1cc(Cl)ccc1F (configuration not stated),36%[5.79 µM]
CC(C)c1ccc(Nc2n[nH]c(C(O)C3CC3)n2)cc1 (configuration not stated),-8%[44.1 µM]
Cc1nc(N2CCCC2)c2c(C(=O)Nc3cccc(Cl)c3)c(C)oc2n1,i
OC[C@H]1CCN(c2ccnc3c(C(F)(F)F)cccc23)C[C@H]1O,-22%
CCOC(=O)C1=CN(CC(=O)Nc2ccc(C)cc2Cl)S(=O)(=O)N=C1C,61%
O=C(CC1CCCCC1)N1CCC(Cc2nc(-c3ccccc3)no2)CC1,9%
COc1cc(CN2CCC(C)(NC(C)=O)CC2)cc(-c2ccccc2)c1,i
Cc1c(C(=O)OC(C)C)sc(NC(=O)C2c3ccccc3Oc3ccccc32)c1C(=O)OC(C)C,2.2µM*
CC1(C)[C@H](Cc2cc(COc3ccccc3)on2)C[C@@H]1NC(=O)C1CCCC1,i
O=C(O)CCC(=O)N1Cc2ccccc2CC2(CCCN2CC2CCCCC2)C1 (configuration not stated),0%
COCCN1C(=O)CC[C@]2(C(=O)NCc3cccc(OC)c3)CCCC[C@@H]12,3%
COc1cc(O)ccc1-c1nc2ccc(Br)cn2c1Nc1ccccc1C,6.3µM*
CCn1ccc(C(=O)N2C[C@H](CO)C[C@H](CN3CCCC3)C2)n1,-1%
c1cncc(-c2ccnc(NCCCn3nccc3C3CC3)n2)c1,-28%
CCOC(=O)c1cc(-c2ccccc2)n(CCCC(=O)Nc2cccc(C)c2)c1C,i
C#C[C@H]1CN2CC[C@H]1C[C@@H]2CNS(=O)(=O)c1ccccc1,i
Cc1noc(C)c1C(=O)N1CCCC(c2[nH]ncc2-c2ccc(F)cc2)C1 (configuration not stated),-10%
CN1CCC(N2C[C@@H]3C[C@H]2C(=O)Nc2ccccc2O3)CC1,12%[44.1 µM]
Cc1cc(N2CCC(NCc3nc[nH]c3C)CC2)nc(-c2ccccc2O)n1,10µM*
COc1ccc(C(=O)N2CCC3(CC2)CC(Cc2nc(-c4ccccc4)no2)CCO3)cc1 (configuration not stated),i
CN(Cc1cccnc1)C(=O)CCC[C@H]1NC[C@@H]2C[C@H]1CN(Cc1ccccc1)C2,-9%
C[S+](=O)([O-])N1CCN(c2ccc(C=O)cc2)C(=O)C1,8%[44.1 µM]
CC(=O)Nc1ccc(CN2CCC(N3Cc4cccn4C3=O)CC2)cc1,-6%
O=C(CN1CCCCCC1)N1CCC2(CC1)CN(Cc1ccccc1)CC2CO (configuration not stated),i
CCCCc1ccc(NC(=O)c2ccc(=O)n(Cc3cccc(C)c3)c2)cc1,i
SMILES,Pf Dd2 inh
Cc1ccc2[nH]c(CN(Cc3cnn(C)c3)C3CC3)cc(=O)c2c1,-10%
COc1ccc2nc(C[C@@H]3C[C@@H](C(C)C)[C@H](CNC(=O)CC4(CC(=O)O)CCCC4)C=C3C)[nH]c2c1,i
Cc1nc(-c2ccccc2)cc([C@H]2CN3CC[C@H]2C[C@@H]3CNC(=O)C(C)(C)C)n1,-1%[44.1 µM]
CCN1CCN(c2cc(C)c3cc(NC(=O)c4cc(OC)cc(OC)c4)ccc3n2)CC1,0.4µM*
OCC1CN(c2ncccn2)CC12CCN(Cc1ccncc1)CC2 (configuration not stated),-10%
O=C1CCCN1CC(=O)N1CCCC(Nc2ccccc2)C1 (configuration not stated),-12%
CC1Oc2ccc(NC(=O)Cc3ccc(F)cc3)cc2CN(Cc2cc(F)cc(F)c2)C1=O (configuration not stated),-2%
O=C1CCN(S(=O)(=O)c2ccccc2)CCCN(S(=O)(=O)c2ccc3c(c2)CCC3)CCN1,3.5µM*
CCOc1cccc(CNC(=O)Cn2c(C)ccc(NC(=O)NC)c2=O)c1,26%
CCCN(Cc1nccn1C)C(=O)c1sc(C(C)C)nc1C,-7%
Cc1ccc(C(=O)N2CCC3(CC2)CCN(CCc2ccccc2)c2ccccc2O3)cc1,11µM*
COCc1nc(N2CCN(c3ccc(OC)cc3)CC2)ncc1C(=O)O,-3%
CN1CCCCCCN(S(C)(=O)=O)[C@H]2CCC[C@H]2C1=O,12%
CCC(CC)c1cc([C@H]2CN3CC[C@H]2C[C@@H]3CO)nc(-c2ccncc2)n1,7.1µM*
COc1ccc(CC(=O)Nc2c(C(=O)N3CCN(c4ccccc4F)CC3)oc3ccccc23)cc1OC,11µM*
CC(=O)N1CCN(c2cccc(C=O)c2)C(=O)C1,13%[44.1 µM]
Cc1ccc(-n2ncc(C(=O)N3CCC(c4ccccc4)C3)c2C2CCN(C(=O)OC(C)(C)C)CC2)cc1 (configuration not stated),11µM*
Cc1nc(-c2cccs2)cc([C@H]2CN3CC[C@H]2C[C@@H]3COC(=O)Nc2ccc(C(C)C)cc2)n1,7.1µM*
COc1ccc(CNC(=O)CSc2ncc3c(n2)-c2ccc(Cl)cc2N(Cc2ccccc2)S3(=O)=O)cc1,-14%
COc1ccc(C(CC(=O)N(C)Cc2ccccn2)c2ccccc2)cc1 (configuration not stated),-2%
CC1CCCCN1CCNC(=O)c1ccc(Cn2c(SCc3ccccc3)nc3cccnc32)cc1 (configuration not stated),5.6µM*
O=C(NCc1ccccc1)c1cnc2n1CCN(Cc1ccccc1O)CC2,-15%[44.1 µM]
Cc1cc(C2CC(C(=O)NCc3ccco3)CN(C(=O)NC(C)C)C2)ccc1F (configuration not stated),-22%
CCCn1c(C)cnc1CC1CCN(C(C)=O)C1 (configuration not stated),14%
CN1CCC(N[C@H]2C[C@@H](Cc3cc(-c4ccccc4)on3)C2(C)C)CC1,4µM*
SMILES,Pf Dd2 inh
CCOc1ccc(CNCc2c(C(=O)O)n(Cc3ccc(OC)cc3)c3ccccc23)cc1,10µM*
COc1ccc(-c2cc(N3CCCC(NC(=O)c4ccc(C)s4)C3)n[nH]2)cc1 (configuration not stated),-9%
CCOC(=O)c1c(NC(=O)CSc2nc(-c3ccccc3)cc(C(F)(F)F)n2)sc(C)c1C,i
C#C[C@H]1CN2CC[C@H]1C[C@@H]2CNS(=O)(=O)c1ccc(C)cc1,-9%[44.1 µM]
Cc1ccccc1C(=O)N1C(C(=O)NCc2ccco2)COC12CCN(C(=O)c1ccco1)CC2 (configuration not stated),-16%
O=C1NC2(CCN(Cc3ccc(F)cc3)C2)Oc2ccccc21 (configuration not stated),11µM*
Cc1nc2ccc(C(=O)N3CCSCC3)cc2nc1C,-18%
O=C(c1ccc(F)cc1F)N1CCC2(CC1)NC(=O)N(Cc1ccccc1)C2=O,-1%
CCOC(=O)c1[nH]c(C)c(CCC(=O)NCc2ccccc2)c1C,1%
CNc1cc(C)nc(N2CCN(Cc3cccc(OC)c3)C(CCO)C2)n1 (configuration not stated),-10%
C[C@]1(CO)[C@H]2Cc3sc(NC(=O)c4c(F)cccc4F)nc3[C@@H](CC(=O)O)[C@]2(C)CC[C@H]1O,-4%
NCCc1cccc(CN2CCC(OCc3ccccc3)CC2)c1,4.5µM*
COCCN1CCCC2(CCN(C(=O)CN3C(=O)CNC3=O)C2)C1=O (configuration not stated),-10%
Cc1cc(CN2CCC(CO)(CN3CCCC3)CC2)ccc1F,-28%
CCn1nccc1C(=O)N1CCC([C@H]2[C@@H](OC)C(=O)N2C(C)C)CC1,17%
CC(=O)N1C[C@@H]2CCCN3CCC[C@@H]([C@H]23)[C@H]1CCCC(=O)NCCCN1CCCc2ccccc21,-3%
Cc1ccccc1Nc1c(-c2ccc(N3CCOCC3)cc2)nc2ccc(Br)cn12,8.9µM*

# Bioassay records (PubChem BioAssay)
